# The panel holds about 83,000 compounds, 20% with a hit somewhere; the sample as a whole holds those more often.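 Cells were grown in 96-well plates and exposed to the test compound at a single concentration for 48 hours; results are reported as percent growth, with values below 10 considered active.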 Active and inactive are the calls of the source.
# Tested on: NCI-H522 lung
# Test: NCI-60 one-dose screen, 48 h (100 = growth as untreated, 0 = no growth, -100 = all killed)
# Details: 10 µM
# Method: Growth inhibition of the NCI-H522 human Non-Small Cell Lung tumor cell line is measured as a screen for anti-cancer activity. Cells are grown in 96 well plates and exposed to the test compound for 48 hours. Compounds are tested at a single concentration, which is 10^-5 M for most compounds. The reported endpoint is percent growth (GI% or GIPRCNT), where numbers from 0 - 100% represent growth inhibition, and numbers from -100% - 0 represent cell death. For example, a value of 40 represents 60% growth inhibition. A value of 0 means no net growth occurred over the course of the experiment. A value of -40 indicates 40% of cells at the beginning of the experiment died by the end of the experiment. A value of -100 means all cells are dead at the end of the experiment.
# NCI-60 Human Tumor Cell Lines Screen was performed using the standard one-dose NCI protocol, which is described in more detail at https://dtp.cancer.gov/discovery_development/nci-60/default.htm.
# Compounds with GIPRCNT values below 10 were considered active. Activity score was based on GIPRCNT using the following formula: […]
# Score is 0 for GIPRCNT values of 100 or above, 50 for GIPRCNT values of 0, and 100 for GIPRCNT values of -100.
row,Structure (SMILES),growth
1,CC1CCCCN1C(=S)Nc1ccc(S(=O)(=O)N2CCCCC2)cc1 (stereo not given),73% (inactive)
2,COCCOCCCl,101% (inactive)
3,CCc1nc(N)nc(N)c1-c1ccc(Cl)cc1,83% (inactive)
4,OCCN(CCO)C(=S)S,101% (inactive)
5,O=C(N/N=C\c1cc(Br)cc(Br)c1O)N/N=C/c1cc(Br)cc(Br)c1O,22.3% (inactive)
6,C#Cc1cccc(NC(=O)c2ccc(Cl)cc2Cl)c1,74.4% (inactive)
7,CCOc1ccc(/C=C/C(=O)c2ccccc2)cc1,76.9% (inactive)
8,Cc1ccc(C(=O)NC2c3ccccc3Oc3ccccc32)cc1,41.2% (inactive)
9,O=c1cc(-c2ccccc2)[nH]c2c1CCCC2,13.6% (inactive)
10,Cc1cc2nc(CC(=O)c3ccccc3)c(=O)[nH]c2cc1C,81.2% (inactive)
11,CCOC(=O)CCCS(C)(=O)=O,109% (inactive)
12,CCNc1nc2c(cnn2C)c(=O)[nH]1,98.4% (inactive)
13,N#CCCN(CCCN1CCOCC1)CN1C(=O)c2ccccc2C1=O,92% (inactive)
14,Cc1ccncc1C(N)=O,101% (inactive)
15,O=C(NN=C1CCCCC1)C(=O)NN=C1CCCCC1,98.7% (inactive)
16,C#CC(C(C)C)N(CCO)CCCC (stereo not given),107% (inactive)
17,CO[C@H]1C[C@@H]2CC[C@@H](C)[C@@](O)(O2)C(=O)C(=O)N2CCCC[C@H]2C(=O)O[C@H]([C@H](C)C[C@@H]2CC[C@@H](O)[C@H](OC)C2)CC(=O)[C@H](C)C=C(C)[C@@H](O)[C@@H](OC)C(=O)[C@H](C)C[C@H](C)/C=C/C=C/C=C1C,53.8% (inactive)
18,O=C(c1ccc(O)cc1)c1ccc(O)cc1,95.8% (inactive)
19,COc1ccccc1C1OC2=Nc3cc(C)c(C)cc3NC2C1=O (stereo not given),91% (inactive)
20,O=C1c2ccccc2C(=O)c2c1ccc(C(=O)O)c2[N+](=O)[O-],97% (inactive)

row,Structure (SMILES),growth
1,CCOC(=O)c1ccc(Nc2sc(C(=O)c3cccc([N+](=O)[O-])c3)c(N)c2C#N)cc1,5.23% (active)
2,Nc1ncnc2c1nc(N)n2C1OC(CO)C(O)C1O (stereo not given),-63.3% (active)
3,O=C(NC1CCCCC1)OCc1c(COC(=O)NC2CCCCC2)c(-c2ccc(Cl)c(Cl)c2)n2c1CCC2,-23.9% (active)
4,CC(=O)N(C)c1ccc([N+](=O)[O-])cc1,106% (inactive)
5,CN(C)/N=C/c1ccccc1O,96.2% (inactive)
6,C/C(=N/NC(N)=O)c1ccco1,90.5% (inactive)
7,CNC(=S)NC(C)(C)C,98% (inactive)
8,c1ccc2c(N3CCCCC3)ncnc2c1,47.6% (inactive)
9,O=P(O)(O)OCC(O)CO (stereo not given),109% (inactive)
10,O=c1cc(-c2ccccc2)[nH]c(=S)[nH]1,89.3% (inactive)
11,O=C1C=C(Nc2ccc([N+](=O)[O-])cc2)c2ccccc2C1=O,21.5% (inactive)
12,O=c1cc2oc3cc(O)c(O)cc3c(-c3ccccc3O)c-2cc1O,66.8% (inactive)
13,CC(C)COC(=O)COC(=O)OCCOCCOC(=O)OCC(=O)OCC(C)C,95.9% (inactive)
14,CCn1c(=O)n(C)c2c(=O)n(C)c(=O)n(C)c21,96.1% (inactive)
15,Oc1ccc2c(c1)OCC1(O)Cc3cc(O)c(O)cc3C21 (stereo not given),-34.1% (active)
16,CC(=O)c1ccc(C)c(N)c1,99.9% (inactive)
17,COc1ccc(-c2cc3c(nn2)-c2ccccc2C3=O)cc1,26.4% (inactive)
18,O=C(Nc1cc(-c2ccccc2)[nH]n1)c1ccc(Cl)cc1,72.5% (inactive)
19,S=C(Nc1ccccc1)N1CCCCC1,94.9% (inactive)
20,O=[N+]([O-])c1ccc(-c2ncc(-c3ccc(Br)cc3)o2)cc1,-2.2% (active)
